Bioassay records as filed in PubChem BioAssay.
B2AR arrestin = qHTS assay of beta-arrestin-biased ligands of beta2-adrenergic receptor; hit rate 0.02% among 330,000; Potency, µM (titrated, usually from 46.1 µM), most hits filed as activators; AID 492947, 2010; Beta-2 adrenergic receptor (Homo sapiens), P07550; beta-arrestin recruitment to beta2AR, cell-based reporter; note: nearly all actives have a fitted effect of over 65% in size
ELG1 repair inh = qHTS screen for small molecules that inhibit ELG1-dependent DNA repair in human embryonic kidney (HEK293T) cells expressing luciferase-tagged ELG1 | HEK293T ELG1-luciferase reporter, luminescence, 16 h; DNA damage induced by 5-fluorouridine | Potency, µM (titrated, usually from 46.1 µM), most hits filed as inhibitors | hit rate 2.3% among 330,000; note: nearly all actives have a fitted effect of over 55% in size
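Overnight (16 hr) co-exposure of 2,000 cells/well to 5-fluorouridine and compound at 37 °C preceded detection. Luciferase was quantified via ONE-Glo luminescence; loss of signal denotes inhibition.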
RORg inh = qHTS for inhibitors of ROR gamma transcriptional activity | hit rate 5.4% among 310,000 | Potency, µM (titrated, usually from 53.6 µM), most hits filed as inhibitors | Drosophila S2 Gal4-RORgamma UAS-luciferase reporter, 20 h; note: nearly all actives have a fitted effect of over 60% in size
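Schneider cells (Drosophila), stable Gal4 DBD–ROR gamma + UAS-luc; 1 hr cmpd preincubation; Cu2+ induction 700 uM final; 20 hr ambient; luminescence.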
TSHR antagonist = Antagonists of the Thyroid Stimulating Hormone Receptor: HTS campaign; TSHR-expressing cells, TSH-stimulated cAMP HTRF, 2 h; hits give low values; AID 504810, 2011; hit rate 0.2% among 330,000; Thyrotropin receptor (Homo sapiens), P16473; activity change, negative = inhibition, % at 11.5 µM;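 active = activity change below a set negative limit, meaning inhibition stronger than a set level, cut at about -70% in these data; inconclusive = activity change between two set negative limits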
Target sequence (P16473 whole entry, looked up): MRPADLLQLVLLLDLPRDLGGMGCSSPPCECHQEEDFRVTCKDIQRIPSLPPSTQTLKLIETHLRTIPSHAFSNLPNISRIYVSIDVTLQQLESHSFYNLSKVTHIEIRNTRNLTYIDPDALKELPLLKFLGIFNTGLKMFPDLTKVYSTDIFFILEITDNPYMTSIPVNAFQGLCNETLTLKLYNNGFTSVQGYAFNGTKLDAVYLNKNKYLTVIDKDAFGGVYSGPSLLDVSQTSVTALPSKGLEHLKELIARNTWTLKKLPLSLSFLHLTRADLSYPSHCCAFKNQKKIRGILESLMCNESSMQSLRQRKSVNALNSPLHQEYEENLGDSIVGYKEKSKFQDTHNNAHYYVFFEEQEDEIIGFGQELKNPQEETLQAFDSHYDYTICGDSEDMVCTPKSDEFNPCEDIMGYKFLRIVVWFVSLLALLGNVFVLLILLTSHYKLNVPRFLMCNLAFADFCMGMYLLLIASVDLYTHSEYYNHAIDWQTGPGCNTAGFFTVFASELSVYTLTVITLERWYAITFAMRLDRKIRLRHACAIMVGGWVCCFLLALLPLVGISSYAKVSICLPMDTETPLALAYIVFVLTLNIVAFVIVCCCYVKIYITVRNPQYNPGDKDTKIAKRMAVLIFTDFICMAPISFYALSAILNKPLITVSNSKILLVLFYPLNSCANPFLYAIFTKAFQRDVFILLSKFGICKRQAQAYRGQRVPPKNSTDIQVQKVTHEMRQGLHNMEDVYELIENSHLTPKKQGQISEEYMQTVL
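TSHR-expressing cells, 200/well, pre-treated with compound, then stimulated with EC80 TSH (4nM final) for 2 hours at 37 deg C. cAMP measured by competitive HTRF: anti-cAMP cryptate antibody in lysis buffer plus cAMP-d2, read after 30 minutes at room temperature.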
Gal4-VP16 FLuc = VP16 counterscreen qHTS for inhibitors of ROR gamma transcriptional activity | Potency, µM (titrated, usually from 53.6 µM), actives largely listed as inhibitors | hit rate 3.5% among 310,000 | AID 2546, 2010 | Drosophila S2 Gal4-VP16 UAS-luciferase, luminescence, 20 h;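 note: Gal4-VP16 expression switched on by copper sulfate through the metallothionein promoter; nearly all actives have a fitted effect of over 50% in size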
Numbers stand for hits; i = inactive; ? = inconclusive; nt = not tested or not shown; [ ] = remark or other dose. A selection: hits, their analogues and other compounds. The true share with any hit is near 7.5%. Unless noted, calls come from the whole dose curve; as a rule, active = well fitted curve in the direction sought with a large enough effect; inconclusive = small, poorly fitted or top-dose-only effect, or another doubt; inactive = no such curve, though single readings can be large; an effect the other way counts as inactive or inconclusive.

SMILES	B2AR arrestin	ELG1 repair inh	RORg inh	TSHR antagonist	Gal4-VP16 FLuc
CCNc1nc(NCC)nc(N(C)N)n1	i	i	7.1µM	i	?
O=C(NNC(=O)c1ccc2ccccc2c1O)c1ccccc1Cl	i	i	?	i	i
COc1ccc(N2CCN(CCNC(=O)CCCn3c(=O)[nH]c4cc(Cl)ccc4c3=O)CC2)cc1	i	i	i	i	i
Cc1ccc(NC(=O)Nc2ccc3c(c2)nc(C)n3C)cc1	i	?	i	i	i
CN1CCCC2(CCN(C(=O)c3cccc(F)c3)CC2)C1	nt	nt	i	nt	i
COc1ccc(-c2c[n+](CC(=O)c3ccccc3)c3n2CCCCC3)cc1	i	15µM	i	i	i
Cc1ccn2c(NC3CCCC3)c(-c3ccsc3)nc2c1	i	?	11.2µM	i	i
O=C(NNC(=O)c1ccc2ccccc2c1O)c1cccs1	i	?	15.8µM	i	?
COC(=O)c1c(-c2ccsc2)sc2ccc(-c3cc(OC)c(OC)c(OC)c3)cc12	i	9.2µM	nt	i	nt
O=S(=O)(c1ccccc1)N1CCC2(CCCN(c3ccncc3)C2)CC1	nt	nt	i	nt	?
C[C@@H]1CCC2[C@](C)(CO)C(O)CC[C@@]2(C)[C@@]12CC[C@](CO)(CCO)O2 (some centres undefined)	nt	nt	i	nt	i
COc1ccc(-c2nc(-c3cccc(C)c3)no2)cc1OC	i	?	?	i	?
CC(C)Oc1ccc(N2CC(C(=O)Nc3ccccc3C(=O)NC3CC3)CC2=O)cc1 (centres undefined)	i	?	nt	i	nt
O=C(CCc1ccccc1)Nc1nnc(-c2ccc3c(c2)CCCC3)o1	i	?	14.1µM	i	?
O=C(/C=C\Nc1ccc2c(c1)OCO2)c1ccccn1	i	?	1.12µM	i	2.24µM
Cc1ccccc1C(=O)N1CCC(C(=O)Nc2ccc(S(=O)(=O)N3CCCCC3)cc2)CC1	i	15µM	?	i	?
CCOC(=O)[C@@H]1[C@H]2COc3cc(OC)ccc3[C@@H]2N2C(=O)N(c3cccc(Cl)c3)C(=O)[C@]12C	i	i	i	i	i
COc1ccc(C2Oc3cc(OC)cc(OC)c3CC2O)cc1 (centres undefined)	nt	nt	i	nt	i
COC(=O)NC(=S)Nc1ccc(Oc2ccc(Cl)cc2)c(Cl)c1	i	i	4.5µM	i	5µM
O=[N+]([O-])c1ccc(O)c2cccnc12	i	i	?	i	i
O=C(O)c1ccccc1/C=N/Nc1nc(N2CCCCC2)nc(N2CCCCC2)n1	i	i	i	i	i
O=C(N/N=C/c1cccc2ccccc12)c1ccncc1	i	i	i	i	i
Cc1csc(NC(=O)c2cccc(S(=O)(=O)N3CCN(C)CC3)c2)n1	i	?	i	i	i
Cc1ccc(C(=O)Nc2nc(-c3ccccn3)cs2)o1	i	?	12.6µM	i	?
O=C(NCCS(=O)(=O)N1CCN(Cc2ccccc2)CC1)c1ccc(F)cc1	i	i	nt	i	nt
SMILES	B2AR arrestin	ELG1 repair inh	RORg inh	TSHR antagonist	Gal4-VP16 FLuc
CCOC(=O)/C(=N\Nc1cccc(Cl)c1)Sc1nnc(-c2ccc(OC)cc2)n1C	i	i	3.5µM	i	11µM
CCCCc1ccc(NC(=O)CSC2=C(C#N)C(c3ccco3)C3=C(CCCC3=O)N2)cc1 (centres undefined)	i	18.4µM	i	i	i
COC(=O)NC(c1ccccc1)C1(C(=O)OC)C(=O)Cc2ccccc21 (centres undefined)	nt	nt	i	nt	i
COc1ccc(NC(=O)c2cn(C)c(=O)c3cc(OC)c(OC)cc23)c(OC)c1	i	i	i	i	i
CCC/C(=N\NC(=O)c1ccco1)c1ccc(Cl)s1	i	i	11.2µM	i	17.8µM
CC(=O)Nc1ccc2nc(NC(=O)c3cccs3)sc2c1	i	?	i	i	i
Cc1nc(NCc2cccnc2)c2c3c(sc2n1)CC(C)CC3 (centres undefined)	i	?	0.708µM	i	1.78µM
O=C(Nc1ccccc1N1CCCCC1)c1ccc(F)c(S(=O)(=O)N2CCOCC2)c1	i	13µM	nt	i	nt
Cc1cccnc1NC(=S)Nc1ccc(F)cc1F	i	?	6.31µM	i	?
CCCCOc1ccc(C2=NNC(=O)CC2)cc1	i	?	i	i	i
COc1ccccc1Nc1nc(NCCCN(C)C)nc(N)c1[N+](=O)[O-]	i	i	?	i	15.8µM
C=CCOc1ccc2c(=O)n(C)c3ccccc3c2c1	nt	nt	i	nt	i
CSc1cccc(NC(=S)NCCCN2CCN(c3ccc(F)cc3)CC2)c1	i	?	6.31µM	i	?
CC(=O)NCCOC(=O)c1nn(Cc2ccccc2)c(=O)c2ccccc12	i	i	i	i	i
Cc1ccc(-n2cccn2)c(CN2CCCC(C(=O)c3sccc3C)C2)c1 (centres undefined)	i	16.4µM	i	i	i
Cc1ccc(NC(=O)c2cc(=O)c3ccccc3o2)cc1S(=O)(=O)N1CCCCC1	i	16µM	i	i	i
Cc1ccsc1/C=N/NC(=O)c1sccc1C	i	?	7.9µM	i	?
CCOC(=O)c1cc(-c2ccccc2)sc1NC(=O)C(C)Sc1nnc(C)s1 (centres undefined)	i	?	?	i	i
Cc1cc(C(=O)Cn2nnc(-c3ccc(Cl)cc3)n2)c(C)n1CC1CCCO1 (centres undefined)	i	?	i	i	32µM
Clc1ccc(OCCn2cnc3ccccc32)cc1	i	i	4µM	i	i
O=c1cc(CSc2ccc(Cl)cc2)nc(-c2ccccc2)[nH]1	i	?	i	i	i
COc1ccc2cc(C(N)=O)c(=Nc3ccccc3)oc2c1	i	?	i	i	i
CCOC(=O)c1ccc(-c2ccc(C3Nc4ccccc4C(=O)N3O)o2)cc1 (centres undefined)	i	?	11µM	i	?
O=C(Nc1ccc(Cl)cn1)C1COc2ccccc2O1 (centres undefined)	i	i	3.98µM	i	?
C[C@H](CN1c2ccccc2Sc2cccnc21)N(C)C	nt	nt	i	nt	i
CC(C)C(=O)NC(=S)NCC(=O)c1ccccc1	i	i	11µM	i	?
COC(=O)N1CCC2(CCCN(C(=O)Nc3cccc(F)c3)C2)CC1	nt	nt	i	nt	i
O=C(NCc1cccnc1)C(=O)Nc1nc(C23CC4CC(CC(C4)C2)C3)cs1	i	?	?	i	i
Nc1ncnc(NCc2ccc(F)cc2)c1[N+](=O)[O-]	i	8.2µM	?	i	i
